The results in this text go back to the supplement of paper PMC8728848.

Assay in all cases: glycan array binding signal (z-score within array); higher = stronger binding
Holding throughout (settings): glycan notation: IUPAC condensed, linker removed

In assay [1] the target is Gal6P(b1-4)GlcNAc. The method in brief:
(§1)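 Negative Z-scores can be read as non-binding. The Z-score is calculated within each array and then averaged across arrays of one protein sequence at different concentrations or buffers and across linkers. Arrays, 3228 in all, were curated from the Consortium for Functional Glycomics database and kept only where the protein sequence was available.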

Assay [2] concerns the target GalNAc4S6S(b1-4)GlcNAc. The method in brief:
as §1

Assay [3] deals with GlcNAc(b1-2)[GlcNAc(b1-4)]Man(a1-3)[GlcNAc(b1-4)][GlcNAc(b1-2)[GlcNAc(b1-6)]Man(a1-6)]Man(b1-4)GlcNAc(b1-4)[Fuc(a1-6)]GlcNAc. The method in brief: as §1
The target in assay [4] is GlcNAc(b1-3)Gal(b1-4)GlcNAc(b1-3)Gal(b1-4)GlcNAc(b1-3)Gal(b1-4)GlcNAc(b1-3)Gal(b1-4)GlcNAc(b1-2)[GlcNAc(b1-3)Gal(b1-4)GlcNAc(b1-3)Gal(b1-4)GlcNAc(b1-3)Gal(b1-4)GlcNAc(b1-3)Gal(b1-4)GlcNAc(b1-6)]Man(a1-6)[GlcNAc(b1-3)Gal(b1-4)GlcNAc(b1-3)Gal(b1-4)GlcNAc(b1-3)Gal(b1-4)GlcNAc(b1-3)Gal(b1-4)GlcNAc(b1-2)Man(a1-3)]Man(b1-4)GlcNAc(b1-4)[Fuc(a1-6)]GlcNAc. The method in brief: as §1

Assay [5] concerns the target GlcNAc(b1-3)Gal(b1-4)GlcNAc(b1-6)[GlcNAc(b1-3)]Gal(b1-4)GlcNAc. The method in brief:
as §1

Assay [6] addresses GlcNAc(b1-4)Gal(b1-4)GlcNAc. The method, boiled down: as §1
Assay [7] deals with GlcNAc(b1-4)GlcNAc(b1-4)GlcNAc(b1-4)GlcNAc(b1-4)GlcNAc. The method in brief: as §1
Assay [8] deals with GlcNAc(b1-4)GlcNAc(b1-4)GlcNAc(b1-4)GlcNAc(b1-4)GlcNAc(b1-4)GlcNAc. The method, boiled down:
as §1

The target in assay [9] is GlcNAc(b1-6)GalNAc. The method in brief:
as §1

Assay [10] addresses Man(a1-2)Man(a1-2)Man(a1-3)Man. The method, boiled down:
as §1

Assay [11] deals with Man(a1-3)[Man(a1-6)]Man. The method, boiled down:
as §1

Assay [12] deals with Neu5Ac(a2-3)Gal(b1-3)GalNAc(b1-3)Gal(a1-4)Gal(b1-4)Glc. The method, boiled down: as §1
Assay [13] deals with Neu5Ac(a2-3)Gal(b1-3)[Fuc(a1-4)]GlcNAc(b1-3)Gal(b1-3)[Fuc(a1-4)]GlcNAc. The method, boiled down: as §1
The target of assay [14] is Neu5Ac(a2-6)Gal(b1-4)Glc. The method in brief:
as §1

In assay [15] the target is Neu5Ac(a2-6)Gal(b1-4)GlcNAc. The method in brief: as §1
For assay [16], the target named is Neu5Ac(a2-6)Gal(b1-4)GlcNAc(b1-2)Man(a1-3)Man(b1-4)GlcNAc(b1-4)GlcNAc. The method in brief:
as §1

Assay [17] has as its target Neu5Ac(a2-6)Gal(b1-4)GlcNAc(b1-2)Man(a1-3)[GlcNAc(b1-2)Man(a1-6)]Man(b1-4)GlcNAc(b1-4)GlcNAc. The method, boiled down:
as §1

Assay [18] deals with Neu5Ac(a2-6)Gal(b1-4)GlcNAc(b1-3)Gal(b1-4)GlcNAc(b1-3)[Neu5Ac(a2-6)Gal(b1-4)GlcNAc(b1-3)Gal(b1-4)GlcNAc(b1-6)]GalNAc. The method, boiled down:
as §1

The target in assay [19] is Neu5Ac(b2-6)GalNAc. The method, boiled down: as §1
Assay [20] has as its target Neu5Gc(a2-6)Gal(b1-4)GlcNAc. The method, boiled down: as §1

This is one part of a sample in which the strongest signals are shown more often than they occur.

B1: PX9937I-bfa-538-26-538 (Bacteroides fragilis) (protein)
chain: DKLDLSPIDYYGSGSYWKTEAQATAYIDGIHKHLRDAAWQHTITFGELRGGRFITGASSDGMGVSNGDIILQNFDETHTGVSKFGDLFGRITNLNLFIARVTDATYLSDEMKNFYLGEVYGLRAFYYFDLYRIYGGVPLRLTADVVEGVIDPNKLYMARSTPKEVMTQIKSDLNKSMEYFGNMNDFDPYKRGKKVYWSKAATECLMGEVYLWTSKVTTGDDVANPADLTIAKTHLESVLNNYNLKMLDDFSQVFNAKNKANDEIIFAIRFLEGEATNSNGTFTYNVGTGSTKNRYQANGEVFGDALDIQNTGNQTYEYNKAVYQNFDDADTRKEATFIASYNKDGKTGELSLYGTHVRKNIGYVNAQGARVYCGDYIFYRLPWVYLTLAEIANMEGDNAAVAKYINLVRKRAYGNAWDETLYAYPETADFTTNELAILHEKDKEFIQEGQRWWDLRRMTLTKGGTPLVFCKEGSLLGDAPILNKSTEAHKLLWPIEKTMLNKDPALEQTPGYK
Turning to B1, the “glycan array binding signal (z-score)” value in [1] is -0.37; in assay [2], -0.708; in assay [3] it was -0.615; in [4] it was 0.041; in assay [5], -0.068; in assay [6] it was 1.65. For the same molecule, the “glycan array binding signal (z-score)” value was 1.25 in [7]; -0.198 in [8]; 0.252 in assay [9]; 0.241 in assay [10]; 0.95 in assay [11]; -1 in [12]. The “glycan array binding signal (z-score)” value was -1.26 in assay [13]; -0.274 in assay [14]; -0.419 in assay [15]; 3.63 in [16]; -0.591 in assay [17]; -0.643 in assay [18]. Besides, the “glycan array binding signal (z-score)” value in assay [19] is -0.386; in [20], -0.339.
